Results: PubChem BioAssay
A number with no mark means an inactive call. Where a call stands in place of a potency, no number is given. For part of these data: Potency and affinity values are given separately. Activity calls are given as the source filed them. Unless noted, how the calls were made is not given here.

How the values were obtained:
[1] = antimalarial activity against Dd2 strain (AID 2302;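 active means growth inhibition above 50% at the single 2 µM test dose, taken to imply half-maximal potency below 2 µM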); conditions: P. falciparum Dd2 in RBCs, LDH growth readout, 72 h; at 2 µM; hits give high values
[2] = human hepatoma cell viability loss – ATP luminescence, cytotoxicity control for P. falciparum antimalarial project, primary screen (AID 2303;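 active means inhibition above 50%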); conditions: HepG2 viability, 24-48 h, at 10 µM, hits give high values
[3] = target: L-lactate dehydrogenase (Plasmodium falciparum (isolate CDC / Honduras)) (UniProt Q27743); test: PfLDH activity inhibition – cell lysate, 3D7 strain, counter-screen for P. falciparum growth inhibition project (AID 2304); conditions: P. falciparum 3D7 crude extract, LDH APAD/NBT absorbance; at 2 µM; hits give high values
[4] = inhibition of 3D7 malaria parasite growth – strain 3D7 (AID 2306); conditions: P. falciparum 3D7 erythrocytic growth, LDH absorbance, 72 h; at 2 µM; hits give high values
[5] = target: Calcium-dependent protein kinase 1 (Plasmodium falciparum (isolate 3D7)) (UniProt P62344); test: PfCDPK1 kinase inhibitors, biochemical, TCAMS library (AID 1159585; cut-off not given, nearly all actives have IC50 up to about 0.98 µM;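 further: inhibitors leave more ATP so luminescence rises with inhibition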); conditions: recombinant PfCDPK1, Kinase-Glo ATP depletion luminescence
[6] = target: Plasmodium falciparum protein kinase 6 (PK6, PF3D7_1337100) (UniProt Q8IDW1); test: PfPK6 kinase inhibitors, biochemical, TCAMS library (AID 1159586); conditions: recombinant PfPK6, Kinase-Glo ATP depletion luminescence
[7] = target: Protein kinase 7 (PK7), Plasmodium falciparum 3D7 (PF3D7_0213400) (UniProt Q7YTF7); test: inhibition of Plasmodium PK7 catalytic activity – biochemical, TCAMS antimalarial set, Kinase-Glo luminescence (AID 1159587); conditions: recombinant PfPK7, Kinase-Glo ATP depletion luminescence
[8] = target: Calcium-dependent protein kinase 4 (Plasmodium falciparum (isolate 3D7)) (UniProt Q8IBS5); test: PfCDPK4 kinase inhibitors, biochemical, TCAMS library (AID 1159588; cut-off not given, nearly all actives have IC50 up to about 0.91 µM); conditions: recombinant PfCDPK4, Kinase-Glo ATP depletion luminescence
Chain of Calcium-dependent protein kinase 4 (Plasmodium falciparum (isolate 3D7)) (Q8IBS5 whole entry, looked up): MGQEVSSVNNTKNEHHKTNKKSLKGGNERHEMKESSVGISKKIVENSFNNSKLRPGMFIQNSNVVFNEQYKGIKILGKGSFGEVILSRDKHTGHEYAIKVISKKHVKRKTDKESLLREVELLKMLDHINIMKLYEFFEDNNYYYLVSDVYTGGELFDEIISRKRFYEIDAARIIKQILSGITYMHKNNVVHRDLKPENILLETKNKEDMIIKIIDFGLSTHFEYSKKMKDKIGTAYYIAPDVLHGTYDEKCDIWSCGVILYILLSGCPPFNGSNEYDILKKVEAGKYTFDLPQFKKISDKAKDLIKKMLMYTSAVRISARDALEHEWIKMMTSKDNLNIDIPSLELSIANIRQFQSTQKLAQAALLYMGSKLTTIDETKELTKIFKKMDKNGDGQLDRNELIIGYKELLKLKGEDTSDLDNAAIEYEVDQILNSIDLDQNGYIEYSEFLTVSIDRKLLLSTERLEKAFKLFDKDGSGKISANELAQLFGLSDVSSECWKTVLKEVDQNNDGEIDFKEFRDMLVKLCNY

Chain of Calcium-dependent protein kinase 1 (Plasmodium falciparum (isolate 3D7)) (P62344 whole entry, looked up): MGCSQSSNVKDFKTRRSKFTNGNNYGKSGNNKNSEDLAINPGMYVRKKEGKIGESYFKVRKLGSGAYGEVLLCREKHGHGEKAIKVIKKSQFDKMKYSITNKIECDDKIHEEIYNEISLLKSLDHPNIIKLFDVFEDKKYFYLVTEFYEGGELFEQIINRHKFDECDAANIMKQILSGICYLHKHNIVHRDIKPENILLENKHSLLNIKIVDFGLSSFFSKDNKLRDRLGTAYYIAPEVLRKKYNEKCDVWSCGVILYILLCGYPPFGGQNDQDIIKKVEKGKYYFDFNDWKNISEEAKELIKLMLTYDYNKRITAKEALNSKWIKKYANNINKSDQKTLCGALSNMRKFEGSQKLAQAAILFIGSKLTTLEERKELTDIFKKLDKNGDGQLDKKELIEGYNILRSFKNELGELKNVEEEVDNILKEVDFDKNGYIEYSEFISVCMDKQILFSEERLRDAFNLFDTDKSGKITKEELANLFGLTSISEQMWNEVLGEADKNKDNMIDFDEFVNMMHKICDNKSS
Chain of Plasmodium falciparum protein kinase 6 (PK6, PF3D7_1337100) (Q8IDW1 1-305): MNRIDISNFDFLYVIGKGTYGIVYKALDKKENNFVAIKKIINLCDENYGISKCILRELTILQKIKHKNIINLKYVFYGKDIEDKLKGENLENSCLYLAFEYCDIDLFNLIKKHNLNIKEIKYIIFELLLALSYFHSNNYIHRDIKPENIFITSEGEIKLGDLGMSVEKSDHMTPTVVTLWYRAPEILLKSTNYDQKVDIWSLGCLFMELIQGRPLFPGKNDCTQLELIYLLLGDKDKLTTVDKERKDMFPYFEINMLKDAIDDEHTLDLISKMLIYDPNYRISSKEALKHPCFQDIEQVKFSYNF
Chain of L-lactate dehydrogenase (Plasmodium falciparum (isolate CDC / Honduras)) (Q27743 whole entry, looked up): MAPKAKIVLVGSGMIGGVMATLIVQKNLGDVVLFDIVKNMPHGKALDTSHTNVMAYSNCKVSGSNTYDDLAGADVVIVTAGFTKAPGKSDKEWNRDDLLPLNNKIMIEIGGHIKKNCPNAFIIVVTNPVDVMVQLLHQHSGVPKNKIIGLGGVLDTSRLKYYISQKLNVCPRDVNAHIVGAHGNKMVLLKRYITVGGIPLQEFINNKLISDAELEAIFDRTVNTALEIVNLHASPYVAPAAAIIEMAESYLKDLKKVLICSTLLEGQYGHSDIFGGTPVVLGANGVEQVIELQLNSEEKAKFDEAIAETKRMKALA
Chain of Protein kinase 7 (PK7), Plasmodium falciparum 3D7 (PF3D7_0213400) (Q7YTF7 1-343): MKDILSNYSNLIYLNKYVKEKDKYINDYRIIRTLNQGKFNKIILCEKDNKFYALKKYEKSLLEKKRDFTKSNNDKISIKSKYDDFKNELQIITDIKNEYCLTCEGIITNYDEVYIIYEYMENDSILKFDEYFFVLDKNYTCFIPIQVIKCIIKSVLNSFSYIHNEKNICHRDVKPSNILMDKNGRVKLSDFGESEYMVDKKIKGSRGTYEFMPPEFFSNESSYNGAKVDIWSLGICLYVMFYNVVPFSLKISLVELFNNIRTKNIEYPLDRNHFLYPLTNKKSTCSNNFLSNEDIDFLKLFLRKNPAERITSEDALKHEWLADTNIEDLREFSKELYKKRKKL

| Structure (SMILES) | growth inhibition [1] | inhibition [2] | inhibition [3] [%] | growth inhibition [4] | outcome [5] | outcome [6] | outcome [7] | outcome [8] |
| --- | --- | --- | --- | --- | --- | --- | --- | --- |
| CCCNCc1ccc(-c2ccc(CN(CCOC)C(=O)COc3ccccc3Cl)cc2)nc1 | 29% | -1% | -2 | 96% (active) | inactive | inactive | inactive | inactive |
| CCCCOc1ccc(N2C(N)=NC(N)=NC2(C)C)cc1 | 3% | 16% | 6 | 97% (active) | inactive | inactive | inactive | inactive |
| COc1cc(F)c2ncc(Cl)c(CCN3CCC(NCc4ccc5c(c4)NC(=O)CO5)CC3)c2c1 | 79% (active) | 32% | -2 | 95% (active) | inactive | inactive | inactive | inactive |
| N#Cc1ccc(C=NNc2nc3ccccc3[nH]2)cc1 | 71% (active) | -4% | 3 | 101% (active) | inactive | inactive | inactive | inactive |
| COc1c(C2CCN(CCCCNC(=O)c3cc(-c4ccc(Cl)cc4)sc3C)CC2)ccc2c1CCCC2 | 65% (active) | 61% (active) | 2 | 101% (active) | inactive | inactive | inactive | inactive |
| CC(C)=CCN1CCC(C(=O)Nc2ccc(-c3nc4ccccc4[nH]3)cc2)CC1 | -1% | -2% | -3 | 95% (active) | inactive | inactive | inactive | inactive |
| Cc1ccc2c(c1)nc(N)n2C[C@H](O)c1ccccc1 | 74% (active) | -3% | 7 | 100% (active) | inactive | inactive | inactive | inactive |
| FC(F)(F)c1ccc2nc(-c3cccc(-c4cccc(CNCCN5CCNCC5)c4)c3)[nH]c2c1 | 18% | 29% | 4 | 92% (active) | inactive | inactive | inactive | inactive |
| COc1ccc2ncc(F)c(CCN3C[C@H](CNCc4ccc5c(n4)NC(=O)CS5)[C@H](O)C3)c2c1 | 34% | -3% | -3 | 92% (active) | inactive | inactive | inactive | inactive |
| CCCCCCN1CCC(NCc2ccc(C)cc2)CC1 | 4% | 16% | -1 | 93% (active) | inactive | inactive | inactive | inactive |
| Cc1noc(=O)c2ccc(NC(=O)C(O)(CSc3ccccc3)CC(C)C)cc12 (configuration not stated) | 89% (active) | -15% | 0 | 99% (active) | inactive | inactive | inactive | inactive |
| Cc1cc(C(=O)CN2C(=O)NC3(CCOc4ccccc43)C2=O)c(C)n1Cc1ccc(F)cc1 (configuration not stated) | 84% (active) | 1% | 0 | 95% (active) | inactive | inactive | inactive | inactive |
| COc1ccc2cc(C(=O)Nc3ccc4c(c3)CCN(C3CCC3)CC4)ccc2c1 | 9% | 34% | 2 | 101% (active) | inactive | inactive | inactive | inactive |
| O=C(Nc1cccc(-c2ccc(-c3nc4ccc(C(F)(F)F)cc4[nH]3)s2)c1)c1cnc[nH]1 | 36% | 55% (active) | -3 | 89% (active) | inactive | inactive | inactive | inactive |
| Nc1nc(N)c2c(Oc3cccc4ccccc34)cccc2n1 | 10% | 42% | 6 | 96% (active) | inactive | inactive | inactive | inactive |
| CCc1[nH]nc(C(=O)NC2CCN(CC3(c4ccc(OC)cc4)CCCCC3)CC2)c1C | 90% (active) | 2% | -1 | 90% (active) | inactive | inactive | inactive | inactive |
| O=C(NCCc1ccccc1)N(Cc1cccc(-c2ccc(CNC3CCCC3)cc2)c1)C1CCN(Cc2ccccc2)CC1 | 84% (active) | 36% | 0 | 98% (active) | inactive | inactive | inactive | inactive |
| CN(C)c1nc2cc(-n3cnc4cc(-c5ccc(Cl)cc5)sc4c3=O)ccc2n1CCCN1CCCCC1 | 23% | 55% (active) | 1 | 97% (active) | inactive | inactive | inactive | inactive |
| CCC(NC(=O)c1ccccc1NC(=O)c1ccc(C)cc1)C(=O)OC (configuration not stated) | 86% (active) | -4% | 3 | 95% (active) | inactive | inactive | inactive | inactive |
| O=C(NCc1cc2c(cc1Cl)OCO2)c1ccc(CNC2CCN(Cc3ccccc3)CC2)cc1 | 47% | 11% | -3 | 100% (active) | inactive | inactive | inactive | inactive |

| Structure (SMILES) | growth inhibition [1] | inhibition [2] | inhibition [3] [%] | growth inhibition [4] | outcome [5] | outcome [6] | outcome [7] | outcome [8] |
| --- | --- | --- | --- | --- | --- | --- | --- | --- |
| CN1CCN(c2nc(NCCNc3ccc([N+](=O)[O-])cc3)c3ccccc3n2)CC1 | 25% | 37% | 6 | 90% (active) | inactive | inactive | inactive | inactive |
| O=C(Nc1ccc(Cl)c(Cl)c1)Nc1ccc(F)c([N+](=O)[O-])c1 | 96% (active) | 49% | -3 | 101% (active) | inactive | inactive | inactive | inactive |
| Cn1nccc1C(=O)NCCNCc1ccc(-c2cccc(-c3nc4ccccc4[nH]3)c2)cc1 | 87% (active) | 35% | 2 | 101% (active) | inactive | inactive | inactive | inactive |
| O=c1cc(NCCCNCc2cccc(I)c2)[nH]c2ccccc12 | 9% | 10% | -1 | 90% (active) | inactive | inactive | inactive | inactive |
| Cc1ccc2cc(NC(=O)CCCCCCCON3C(N)=NC(N)=NC34CCCCC4)ccc2n1 | 86% (active) | 6% | 3 | 98% (active) | inactive | inactive | inactive | inactive |
| Cc1ccc(Nc2nc(NN=Cc3cccc(O)c3)nc(Nc3ccc([N+](=O)[O-])cc3)n2)cc1C | 69% (active) | -2% | 5 | 101% (active) | inactive | inactive | inactive | inactive |
| O=C(Nc1ccc(Cl)c(Cl)c1)N1CCc2cc3nccc(N4CCN5CCC[C@H]5C4)c3cc21 | 75% (active) | 2% | -7 | 100% (active) | inactive | inactive | inactive | inactive |
| N=c1c(C(=O)NCc2ccccc2)cc2c(=O)n3ccccc3nc2n1CCc1ccccc1 | 25% | 5% | -6 | 99% (active) | inactive | inactive | inactive | inactive |
| Nc1nccc2ccc(-c3ccc4nccn4c3)cc12 | 100% (active) | 15% | -2 | 101% (active) | inactive | inactive | inactive | inactive |
| CCC(ON1C(N)=NC(N)=NC1(C)C)c1ccc(Cl)cc1 (configuration not stated) | 90% (active) | 68% (active) | 3 | 91% (active) | inactive | inactive | inactive | inactive |
| O=C(Nc1ccc(C(F)(F)F)cc1)c1ccc(S(=O)(=O)NC2CCN(CC3CCCCC3)C2)cc1 (configuration not stated) | 16% | 33% | 5 | 99% (active) | inactive | inactive | inactive | inactive |
| COc1ccc(NC(=O)Nc2nc3ccccc3s2)cc1N1CCN(C)CC1 | 22% | 6% | -1 | 95% (active) | inactive | inactive | inactive | inactive |
| Fc1ccc(CNc2ccc3ncc(-c4cccnc4)n3n2)cc1 | 7% | 7% | -2 | 87% (active) | inactive | inactive | inactive | inactive |
| Cc1cc(C(=O)CN2C(=O)NC3(CCOc4ccccc43)C2=O)c(C)n1Cc1ccco1 (configuration not stated) | 42% | 13% | 5 | 93% (active) | inactive | inactive | inactive | inactive |
| Cc1nc2nc(N)nc(N)c2c(C)c1Cc1cccc(C(N)=O)c1 | -1% | 59% (active) | 5 | 91% (active) | inactive | inactive | inactive | inactive |
| CC(=O)Nc1cccc(C(=O)Nc2ccc(-c3ccc(-c4nc5c(C)cccc5[nH]4)s3)cc2)c1 | 20% | 94% (active) | 2 | 93% (active) | inactive | inactive | inactive | inactive |
| O=C(NC1CCCCC1)c1ccc(O)c(-c2cccc(C(F)(F)F)c2)c1 | 87% (active) | 8% | 0 | 97% (active) | inactive | inactive | inactive | inactive |
| CCCCNC(=O)[C@H](CC1CCCCC1)NC(=O)c1ccc(O)c(-c2cccc(C(F)(F)F)c2)c1 | 86% (active) | -8% | 0 | 98% (active) | inactive | inactive | inactive | inactive |
| CC(C)c1cc(C(=O)N[C@@H](Cc2ccccc2)[C@H](O)CNC2CCCCC2)cc(N2CCCC2=O)c1 | 98% (active) | -11% | 5 | 101% (active) | inactive | inactive | inactive | inactive |
